The nature of test [1]: NCI Yeast Anticancer Drug Screen. Data for the rad50 strain (AID 155).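 Also: 0% = growth of vehicle-only cultures of the same strain.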 As to conditions: S. cerevisiae rad50 strain growth inhibition, stronger effect = higher value. In short, it runs like this:
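Genetically altered yeast (DNA repair pathway); compound treatment; growth inhibition vs vehicle ctrl.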

The nature of test [2]: NCI Yeast Anticancer Drug Screen. Data for the mec2-1 strain (AID 157). To be noted: S. cerevisiae mec2-1 strain, stronger effect = higher value. A digest of the protocol:
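Vehicle-treated cultures served as reference for growth inhibition of compound-exposed mec2-1 yeast.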

A short description of test [3]: NCI Yeast Anticancer Drug Screen. Data for the sgs1 mgt1 strain (AID 161).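 Also: 0% = growth of cultures given vehicle only.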 To be noted: S. cerevisiae sgs1 mgt1 strain, stronger effect = higher value. In short, it runs like this: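 Genetically altered yeast, compound exposure, growth inhibition relative to vehicle.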
Test [4] in a line: NCI Yeast Anticancer Drug Screen. Data for the cln2 rad14 strain (AID 165).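 Also: 0% = growth equal to vehicle treated cultures.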 To be noted: S. cerevisiae cln2 rad14 strain, stronger effect = higher value. In short, it runs like this:
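Each compound was tested on cln2 rad14 yeast. Inhibition of growth was calculated against vehicle-exposed controls.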

A short description of test [5]: NCI Yeast Anticancer Drug Screen. Data for the bub3 strain (AID 167). To be noted: S. cerevisiae bub3 mutant strain, stronger effect = higher value. A digest of the protocol: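 Yeast carrying a defined mutation is treated with each compound, and growth is compared with that of vehicle-exposed cells to give inhibition.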
The nature of test [6]: NCI Yeast Anticancer Drug Screen. Data for the mlh1 rad18 strain (AID 175). To be noted: S. cerevisiae mlh1 rad18 strain growth inhibition, stronger effect = higher value. A digest of the protocol: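 Vehicle-treated cultures served as the reference for growth inhibition in a yeast strain carrying DNA damage repair alterations exposed to each compound.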
Setting [7] is: at 5.0 µM (retest, dose inferred, filed as 0.5).
The mark [8] stands for this setting: at 50.0 µM (retest, dose inferred, filed as 5.0).

The record followed here is PubChem BioAssay (NCI).

About 79,000 compounds went through this panel and 15% of them were active in at least one assay; those are over-represented in the sample as a whole. Unmarked numbers belong to inactive results. Activity calls are given as the source filed them. Rule as the data show it: active = growth inhibition above about 70%; inactive = the rest.

With `CC(NNC(=S)NCc1ccccc1)c1cc2ccccc2cn1` (stereo not given), the growth inhibition was 12% in test [1] (setting [7]); 88% (active) in test [1] (setting [8]); 82.2% (active) in test [1] (at 50.0 µM); 9% in test [2] (setting [7]); 93% (active) in test [2] (setting [8]); 80.8% (active) in test [2] (at 50.0 µM). In addition, the growth inhibition is 14% in test [3] (setting [7]); 91% (active) in test [3] (setting [8]); 86.9% (active) in test [3] (at 50.0 µM); 3% in test [4] (setting [7]); 79% (active) in test [4] (setting [8]); 80% (active) in test [4] (at 50.0 µM). In addition, the growth inhibition is 11% in test [5] (setting [7]); 93% (active) in test [5] (setting [8]); 83.7% (active) in test [5] (at 50.0 µM); 19% in test [6] (setting [7]); 93% (active) in test [6] (setting [8]); 89.7% (active) in test [6] (at 50.0 µM).
Take `CN(C)c1cc2c(cc1[N+](=O)[O-])-c1ccccc1C2O` (stereo not given): the growth inhibition in test [1] (setting [7]) is 5%; in test [1] (setting [8]) it was 48%; in test [1] (at 50.0 µM) it was 91.4% (active); in test [2] (setting [7]) it was -1%; in test [2] (setting [8]), 28%; in test [2] (at 50.0 µM), 29.9%. The growth inhibition in test [3] (setting [7]) is 0%; in test [3] (setting [8]) it was 57%; in test [3] (at 50.0 µM), 56.6%; in test [4] (setting [7]), -4%; in test [4] (setting [8]) it was 34%; in test [4] (at 50.0 µM) it was 41.4%. In addition, the growth inhibition in test [5] (setting [7]) was -6%; in test [5] (setting [8]), 60%; in test [5] (at 50.0 µM) it was 70.5% (active); in test [6] (setting [7]), 5%; in test [6] (setting [8]) it was 74% (active); in test [6] (at 50.0 µM), 86.6% (active).
`NC(=S)Nc1ccccc1O`: the growth inhibition in test [1] (setting [7]) was 6%; in test [1] (setting [8]), 43%; in test [1] (at 50.0 µM) it was 50.5%; in test [2] (setting [7]), -10%; in test [2] (setting [8]), 19%; in test [2] (at 50.0 µM) it was 50.9%. The growth inhibition in test [3] (setting [7]) is 6%; in test [3] (setting [8]), 15%; in test [3] (at 50.0 µM), 40.9%; in test [4] (setting [7]), 0%; in test [4] (setting [8]), 21%; in test [4] (at 50.0 µM), 8.25%. Further, the growth inhibition in test [5] (setting [7]) was 17%; in test [5] (setting [8]) it was 72% (active); in test [5] (at 50.0 µM), 80.3% (active); in test [6] (setting [7]), 14%; in test [6] (setting [8]), 46%; in test [6] (at 50.0 µM), 59.2%.
As for `O=C1CNCCCN2CCN(CCCNCC(=O)Nc3ccc(cc3)S(=O)(=O)c3ccc(cc3)NC(=O)CNCCCN3CCN(CCCNCC(=O)Nc4ccc(cc4)S(=O)(=O)c4ccc(cc4)N1)CC3)CC2`, the growth inhibition in test [1] (setting [7]) is 1%; in test [1] (setting [8]) it was 99% (active); in test [1] (at 50.0 µM) it was 98.8% (active); in test [2] (setting [7]), -25%; in test [2] (setting [8]), 99% (active); in test [2] (at 50.0 µM), 98.8% (active). Moreover, the growth inhibition is -14% in test [3] (setting [7]); 99% (active) in test [3] (setting [8]); 99% (active) in test [3] (at 50.0 µM); -5% in test [4] (setting [7]); 99% (active) in test [4] (setting [8]); 96.8% (active) in test [4] (at 50.0 µM). Besides, the growth inhibition in test [5] (setting [7]) was -3%; in test [5] (setting [8]), 99% (active); in test [5] (at 50.0 µM), 97.8% (active); in test [6] (setting [7]) it was -11%; in test [6] (setting [8]), 99% (active); in test [6] (at 50.0 µM), 98.7% (active).
As for `COc1cc(C(c2ccccc2)c2ccccc2)c2ccccc2c1O`, the growth inhibition in test [1] (setting [7]) was 15%; in test [1] (setting [8]) it was 51%; in test [1] (at 50.0 µM) it was 33.3%; in test [2] (setting [7]), 15%; in test [2] (setting [8]), 41%; in test [2] (at 50.0 µM), 16.6%. Also, the growth inhibition was -17% in test [3] (setting [7]); 25% in test [3] (setting [8]); 61.4% in test [3] (at 50.0 µM); 13% in test [4] (setting [7]); 73% (active) in test [4] (setting [8]); 44.9% in test [4] (at 50.0 µM). Moreover, the growth inhibition was 8% in test [5] (setting [7]); 70% (active) in test [5] (setting [8]); 40.2% in test [5] (at 50.0 µM); 24% in test [6] (setting [7]); 75% (active) in test [6] (setting [8]); 74% (active) in test [6] (at 50.0 µM).
As for `CC(=O)c1cccc(NC(=O)C(=O)NNc2n[nH]c(=S)n2N)c1`, the growth inhibition in test [1] (setting [7]) was 16%; in test [1] (setting [8]), 95% (active); in test [1] (at 50.0 µM) it was 89.4% (active); in test [2] (setting [7]), -20%; in test [2] (setting [8]) it was 94% (active); in test [2] (at 50.0 µM), 94.1% (active). The growth inhibition in test [3] (setting [7]) is 6%; in test [3] (setting [8]) it was 90% (active); in test [3] (at 50.0 µM), 92.9% (active); in test [4] (setting [7]), 19%; in test [4] (setting [8]), 77% (active); in test [4] (at 50.0 µM) it was 92.4% (active). Also, the growth inhibition in test [5] (setting [7]) is -19%; in test [5] (setting [8]), 95% (active); in test [5] (at 50.0 µM) it was 92.8% (active); in test [6] (setting [7]) it was 19%; in test [6] (setting [8]), 94% (active); in test [6] (at 50.0 µM), 91.1% (active).
Regarding `C=CC(C)(CCC=C(C)C)OC(=O)Nc1ccccc1` (stereo not given), the growth inhibition in test [1] (setting [7]) was 19%; in test [1] (setting [8]), -13%; in test [1] (at 50.0 µM), -7.2%; in test [2] (setting [7]), 2%; in test [2] (setting [8]) it was -25%; in test [2] (at 50.0 µM), -12.7%. In addition, the growth inhibition in test [3] (setting [7]) is -10%; in test [3] (setting [8]), 13%; in test [3] (at 50.0 µM) it was 16.1%; in test [4] (setting [7]) it was -2%; in test [4] (setting [8]) it was 6%; in test [4] (at 50.0 µM) it was -7.95%. Further, the growth inhibition in test [5] (setting [7]) is 0%; in test [5] (setting [8]) it was -14%; in test [5] (at 50.0 µM) it was 8.05%; in test [6] (setting [7]), -2%; in test [6] (setting [8]) it was 24%; in test [6] (at 50.0 µM), -4.25%.
`O=C1CC(O)C=C1Nc1ccc(Cl)cc1` (stereo not given): the growth inhibition in test [1] (setting [7]) was 3%; in test [1] (setting [8]), 14%; in test [1] (at 50.0 µM) it was 98.8% (active); in test [2] (setting [7]), -3%; in test [2] (setting [8]), 29%; in test [2] (at 50.0 µM) it was 98.2% (active). Besides, the growth inhibition was -6% in test [3] (setting [7]); 4% in test [3] (setting [8]); 98.7% (active) in test [3] (at 50.0 µM); -8% in test [4] (setting [7]); -8% in test [4] (setting [8]); 98.5% (active) in test [4] (at 50.0 µM). Moreover, the growth inhibition in test [5] (setting [7]) was -9%; in test [5] (setting [8]) it was -22%; in test [5] (at 50.0 µM), 97.8% (active); in test [6] (setting [7]), 0%; in test [6] (setting [8]), 7%; in test [6] (at 50.0 µM), 98.5% (active).
`CCCCN1C(=O)C[C@H]2[C@@H]3CCc4cc(OCCN5CCCC5)ccc4[C@H]3CC[C@]2(C)C1=O`: the growth inhibition was 36% in test [1] (setting [7]); 75% (active) in test [1] (setting [8]); 56.9% in test [1] (at 50.0 µM); 30% in test [2] (setting [7]); 53% in test [2] (setting [8]); 55.4% in test [2] (at 50.0 µM). The growth inhibition is 66% in test [3] (setting [7]); 90% (active) in test [3] (setting [8]); 71.5% (active) in test [3] (at 50.0 µM); 33% in test [4] (setting [7]); 70% (active) in test [4] (setting [8]); 73.1% (active) in test [4] (at 50.0 µM). In addition, the growth inhibition is 57% in test [5] (setting [7]); 72% (active) in test [5] (setting [8]); 78.6% (active) in test [5] (at 50.0 µM); 68% in test [6] (setting [7]); 78% (active) in test [6] (setting [8]); 63.6% in test [6] (at 50.0 µM).
Regarding `O=C1NC(=S)S/C1=C\c1cc(Cl)ccc1O`, the growth inhibition was 4% in test [1] (setting [7]); -7% in test [1] (setting [8]); 2.85% in test [1] (at 50.0 µM); -4% in test [2] (setting [7]); -6% in test [2] (setting [8]); 15.7% in test [2] (at 50.0 µM). Besides, the growth inhibition in test [3] (setting [7]) was -1%; in test [3] (setting [8]), 4%; in test [3] (at 50.0 µM), 60.5%; in test [4] (setting [7]), -7%; in test [4] (setting [8]), -18%; in test [4] (at 50.0 µM), -22.4%. Also, the growth inhibition in test [5] (setting [7]) is -7%; in test [5] (setting [8]), -14%; in test [5] (at 50.0 µM), -4.2%; in test [6] (setting [7]), -5%; in test [6] (setting [8]) it was -6%; in test [6] (at 50.0 µM), 3.05%.
